Screening data deposited in PubChem by National Center for Advancing Translational Sciences (NCATS).
SW480 rereplic = A quantitative high throughput screen for small molecules that induce DNA re-replication in SW480 colon adenocarcinoma cells; 340,000 tested, 1.8% active; AID 624297, 2012; SW480 DNA re-replication, Hoechst DNA content imaging, 48 h; Potency, µM (doses to about 46.1 µM), for the others: at the highest dose re-replication activation, most hits filed as activators; note: % of control where 0% means no effect; nearly all actives have a fitted effect of over 55% in size
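Image-based read-out: total Hoechst fluorescence of nuclei (405 nm excitation, 500-530 nm emission), with hits raising the fraction of high-intensity nuclei. SW480 colon cells incubated 48 hr with compounds at 37 C.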
MCF10A rerep = A quantitative high throughput screen for small molecules that induce DNA re-replication in MCF 10a normal breast cells; MCF 10A DNA re-replication, Hoechst nuclear intensity, 48 h; Potency, µM (titrated, usually from 46.1 µM), without a hit: at the top dose activity, positive = re-replication, most hits filed as activators; 350,000 tested, 2.9% active; note: % of control where 0% means no effect; nearly all actives have a fitted effect of over 50% in size
KB-3-1 tox = qHTS assay for MDR1-selective chemotherapeutics: Primary screen using the parental adenocarcinoma cell KB-3-1 | KB-3-1 viability, CellTiter-Glo ATP luminescence, 72 h | Potency, µM (highest dose often 46.1 µM), usual class: cytotoxic | 400,000 tested, 1.4% active | AID 1347075, 2019; note: % is set by controls: 0 for no effect and ±100 for the full control effect; nearly all actives have a fitted effect of over 60% in size
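Using CellTiter-Glo luminescence, growth of non-resistant KB-3-1 adenocarcinoma cells is assessed 72 h after pin-tool compound addition at 37 °C. Normalized responses across the concentration series yield fitted curves.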
ELG1 DNA repair = qHTS screen for small molecules that inhibit ELG1-dependent DNA repair in human embryonic kidney (HEK293T) cells expressing luciferase-tagged ELG1; HEK293T ELG1-luciferase reporter, luminescence, 16 h; DNA damage induced by 5-fluorouridine; Potency, µM (series often up to 46.1 µM), for inactives: at the highest dose activity change, negative = inhibition, usual class: inhibitors; 330,000 tested, 2.3% active; AID 504467, 2011; note: % is set by controls: 0 for no effect and ±100 for the full control effect; nearly all actives have a fitted effect of over 55% in size
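HEK293T cells expressing luciferase-tagged ELG1 (2,000/well) received 5-Fluorouridine plus compound or DMSO for 16 hr at 37 °C. Luciferase was read by ONE-Glo luminescence after 30 min at room temperature.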
KB-V1 cytotox = qHTS assay for MDR1-selective chemotherapeutics: Primary screen using the drug-selected MDR subline cells KB-V1 | 400,000 tested, 3.4% active | Potency, µM (top dose mostly 46.1 µM), most hits filed as cytotoxic | KB-V1 MDR cells viability, CellTiter-Glo, 72 h | AID 1347076, 2019; note: % is set by controls: 0 for no effect and ±100 for the full control effect; nearly all actives have a fitted effect of over 60% in size
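qHTS viability screen in drug-selected KB-V1 MDR cells: 72 h compound treatment at 37 degrees C, ATP luminescence end point.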
Numbers without * were called inactive; i = inactive; ? = inconclusive; . = no result given; [ ] = remark or other dose. This is a sample that favours compounds with a hit; in the whole collection about 8.1% have one here. Calls come from the whole dose curve; as a rule, active = well fitted curve in the direction sought with a large enough effect; inconclusive = small, poorly fitted or top-dose-only effect, or another doubt; inactive = no such curve, though single readings can be large; an effect the other way counts as inactive or inconclusive. Potency is the fitted concentration of half-maximal effect.

SMILES	SW480 rereplic	MCF10A rerep	KB-3-1 tox	ELG1 DNA repair	KB-V1 cytotox
CCOC(=O)C1=C(C)n2c(s/c(=C/c3cccc([N+](=O)[O-])c3)c2=O)=NC1c1ccc(O)c(OC)c1 (stereo not given)	?	16µM*	?	?	18µM*
Cc1cc(C)cc(OCC(=O)Nc2ccc(Cl)c(-c3nc4ncccc4o3)c2)c1	.	.	i	.	i
Cc1cc(C(=O)CN2C(=O)C(=O)N(Cc3ccccc3)C2=O)c(C)n1Cc1ccc(F)cc1	?	5.2µM*	?	8%	i
O=C1CCCN1c1ccc(S(=O)(=O)Nc2ccc3c(c2)OCCO3)cc1	-2%	1%	18µM*	?	18µM*
CCc1nn(CC(=O)NCc2ccc(OC)cc2OC)c(=O)c2cc3c(OC)cccc3n12	.	.	i	.	i
Nc1nonc1-c1nc2ccccc2n1CC(=O)N/N=C\c1ccc(-c2ccc(Cl)cc2)o1	?	8.9µM*	?	16%	?
COc1ccc(CCNC(=O)C(=O)NCC2OCCN2S(=O)(=O)c2ccc(Br)cc2)cc1OC (stereo not given)	2%	7%	i	21µM*	i
COc1ccc(-c2cc(=O)oc3c(C)c(OC(C)C(C)=O)ccc23)cc1 (stereo not given)	11%	14%	i	-18%	i
Cc1ccc(C(=O)N2CCN(c3ncccn3)CC2)cc1S(=O)(=O)N1CCCCC1	-6%	-1%	i	9%	23µM*
c1ccc(Cc2nnc3sc(-c4ccncc4)nn23)cc1	0%	17%	i	-25%	i
CCCc1ccc(-c2cc(C(=O)N/N=C/c3ccc([N+](=O)[O-])o3)c3ccccc3n2)cc1	7.1µM*	5µM*	12µM*	?	8.2µM*
CCOc1ccc(S(=O)(=O)NCc2ccc3c(c2)OCO3)cc1	?	16%	i	1%	i
CCCCN(C(=O)C(C)N1C(=O)c2ccccc2C1=O)c1c(N)n(CC(C)C)c(=O)[nH]c1=O (stereo not given)	1%	2%	i	6%	?
CC(C)c1ccc(CCNC(=O)c2ccc([N+](=O)[O-])cc2)cc1	1%	-3%	i	9.2µM*	i
CCCc1nc2c(=O)n(C)c(=O)nc-2n(C)n1	0.65µM*	10µM*	4.6µM*	4.6µM*	7.3µM*
COC(=O)c1cc2c(-c3ccccc3)cc3ccccn3c-2c1C(=O)OC	3%	?	?	23µM*	?
O=C(c1cc(N2C(=O)C3C4CCC(C4)C3C2=O)ccc1Cl)N1CCN(c2ccccc2F)CC1 (stereo not given)	?	0%	?	?	4.1µM*
NC(=S)c1cc2ccc(O)cc2oc1=O	10µM*	21µM*	i	-14%	i
CC1CCN(c2ccc3c(c2)S(=O)(=O)c2ccccc2C3=O)CC1	23µM*	18µM*	i	.	i
COc1ccc(C(=O)Nc2ccc(C(=O)c3ccccc3)cc2)cc1	-60%	25%	i	.	?
Cc1ccc(-n2nnnc2-c2cnc(-c3cccnc3)nc2C(F)(F)F)cc1	0%	6%	?	3%	21µM*
CCCN1CCC(=NNc2ccc(S(=O)(=O)N(CC)CC)cc2[N+](=O)[O-])CC1	?	6%	?	?	12µM*
CC(C)(C)c1ccc(CC(=O)N2CCC2(C)C(=O)NS(=O)(=O)c2cccs2)cc1 (stereo not given)	.	.	i	.	i
COc1ccccc1/C=C1\C=Cc2ccccc21	.	.	i	.	i
Cc1cc(C(=O)N/N=C/c2ccc(-c3cccc(Br)c3)o2)n[nH]1	21µM*	?	i	-1%	i
SMILES	SW480 rereplic	MCF10A rerep	KB-3-1 tox	ELG1 DNA repair	KB-V1 cytotox
Nc1ncnc(N)c1NC(=O)c1cc(Cl)c(OCc2ccccc2)c(Cl)c1	.	.	i	.	i
N#C/C(=C\c1ccc(Sc2ccccc2)o1)c1nc2ccccc2[nH]1	5%	9%	i	?	i
CCOc1ccc2nc3cc(N=Nc4ccc(N)nc4N)ccc3c(N)c2c1	?	13%	?	.	i
Cn1cc(Br)c(-c2cccc(NC(=O)CC(C)(C)CC(=O)O)c2)n1	-8%	4%	i	0%	i
CCOc1ccc(S(=O)(=O)Nc2ccn(C)n2)cc1	4%	10%	?	12%	i
CCc1nnc(NC(=O)CCC(=O)N2CCN(CCOc3ccc(C)cc3)CC2)s1	-6%[9.22 µM]	4%	i	23µM*	?
NC(=O)NC(=O)CN1C(=O)NC(c2ccccc2)(c2ccccc2)C1=O	-11%	-3%	i	4%	i
CC1(C)Cc2c(c(N3CCCC3)nc3sc(C(=O)Nc4ccccc4)c(N)c23)CO1	?	2.9µM*	i	?	i
CCN(CC(=O)Nc1c(F)cccc1F)C(=O)c1ccc(S(=O)(=O)N2CCC(C)CC2)cc1	0%	-1%	i	5%	21µM*
COC(=O)CC1(C(=O)OC)Oc2ccc(Br)cc2C(=O)N1c1cc(Cl)c(Cl)cc1Cl (stereo not given)	?	-8%	?	16µM*	10µM*
CCOc1ccc(S(=O)(=O)N2CCC(C(=O)N3CCc4ccccc4C3)CC2)cc1	-4%	3%	.	?	.
CCCN(Cc1ccccc1)C(=S)Nc1ccc(SC(F)F)cc1	-4%	37%	i	23µM*	?
Cc1c(Cl)cccc1-c1ccc(C(=O)N2CCN(c3ccc([N+](=O)[O-])cc3)CC2)o1	0%	7%	i	16µM*	i
COc1ccc(C2(CNC(=O)c3ccc(OC)c([N+](=O)[O-])c3)CCCCC2)cc1OC	-92%	2%	i	15µM*	2.6µM*
CCOC(=O)C1CCCN(C(=O)CN2C(=O)/C(=C/c3ccc(OC)cc3)Oc3ccccc32)C1 (stereo not given)	5%	?	i	23µM*	16µM*
CCC(=O)N1CCC1(C)C(=O)Nc1ccc2c(c1)CCN2C(C)=O (stereo not given)	.	.	i	.	i
O[C@H]1C[C@H](c2ccccc2)N(CC2CCCCC2)C[C@@H]1n1cc(C2CC2)nn1	.	.	?	.	i
CCN1CCN(c2nc3c(c(=O)[nH]c(=O)n3C)n2Cc2ccccc2F)CC1	11%	?	i	-2%	i
CSc1cccc(NC(=S)N(CCCN2CCCC2)Cc2cccs2)c1	10%	-4%	i	10%	?
O=C1c2ccccc2NC(c2ccccc2O)N1Cc1ccco1 (stereo not given)	.	.	i	.	i
